Compounds without any hit were thinned out: in the full panel of roughly 79,000, 15% have a hit. A number with no mark means an inactive call. Activity calls are given as the source filed them. Rule as the data show it: active = growth inhibition above about 70%; inactive = the rest.
Assay: NCI Yeast Anticancer Drug Screen. Data for the wt1 strain (AID 149);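 also: 0% = growth of vehicle-treated wt1 cultures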
Conditions: S. cerevisiae wt1 strain (SPY 50644) growth inhibition, hits give high values
Experimental: Growth inhibition of yeast strains with defined genetic alterations is measured as a screen for potential anti-cancer activity. Selected strains with alterations in DNA damage repair or cell cycle control were exposed to compounds and growth inhibition was measured relative to vehicle treated controls. The strain used in this assay is wt1

Compound	growth inhibition (at 1.2 µM)	growth inhibition (at 3.7 µM)	growth inhibition (at 11.0 µM)	growth inhibition (at 33.0 µM)	growth inhibition (at 100.0 µM)
Cn1ncc2cc3c(Nc4ccc(Cl)cc4)cccc3nc21	0%	-2%	-2%	0%	12%
O=C1c2cccc3cc([N+](=O)[O-])cc(c23)C(=O)N1CCN1CCCC1	8%	8%	0%	3%	25%
CN(Cc1cnc2nc(N)nc(N)c2n1)c1ccc(C(=O)NC(CCC(=O)O)C(=O)O)c2ccccc12 (stereo not given)	12%	17%	28%	69%	90% (active)
CN(C)c1ccc(N=Nc2ccccn2)cc1	-21%	31%	29%	87% (active)	94% (active)
C/C(=N\NC(=S)NC1CCCC1)c1ccccn1	3%	75% (active)	99% (active)	99% (active)	99% (active)
Clc1cc(-c2ccccc2)nc2ccccc12	-10%	-15%	-17%	24%	71% (active)
CSc1s[s+]c(SC)c1-c1ccccc1	5%	15%	18%	49%	65%
O=S(=O)(c1cc(Cl)ccc1O)c1cc(Cl)ccc1O	1%	89% (active)	99% (active)	99% (active)	99% (active)

Source: PubChem BioAssay (NCI)
